{
  "source": "the supplement of paper PMC4237247",
  "data": [
    {"system": "HeLa", "experiment": "percent cells in G1/S phase; higher = more G1/S content", "settings": "10 µM; 20 h; hit class: G2/M-phase inhibitor", "experimental": "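HTS of 79,827 drug-like compounds at 10 uM. HeLa cells in 384-well plates were treated for 20 h, fixed, stained with Vybrant DyeCycle Green and scanned on an Acumen eX3 cytometer to give per-well cell cycle profiles. Only G2/M hits (>=67% G2/M) are listed.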", "units": {"percent cells in G1/S phase": "%"}, "values": [
      {"smiles": "CN1Cc2c(ccc3c2OCO3)[C@@H]2[C@H]1c1cc3c(cc1C[C@@H]2O)OCO3", "note": "[Chelidonine monohydrate (+)]", "percent cells in G1/S phase": 19.8}
    ]}
  ]
}
